Laboratory results: PubChem BioAssay AID2315 (National Center for Advancing Translational Sciences (NCATS), 2010)
Hit rate of the full screen: of about 290,000 compounds, about 27,000 (9.3%) were called active. The full list was thinned out, with actives kept by preference. Unmarked numbers belong to inactive results. Cut-off read from the data, not from the text of the source: active = inhibition mostly above about 28% (no sharp cut-off); inactive = mostly below about 43%.

Test: A qHTS for Small Molecule Inhibitors of Shiga Toxin; note: 0% is about no effect
Details: Vero cells, Shiga toxin protein synthesis inhibition reporter; at 38.7 µM, hits give high values

Row | Structure (SMILES) | inhibition
1 | CCC(NC(=O)c1cc(COc2ccc(F)c(F)c2)on1)c1ccncc1 (configuration not stated) | 52.5% (active)
2 | O=C(N/N=C/c1coc2ccccc2c1=O)c1cc2ccccc2o1 | -15.3%
3 | CC(C)c1nnc(NC(=O)COC(=O)/C=C/c2ccc([N+](=O)[O-])cc2)s1 | -13.2%
4 | Cc1ccc(NC(=O)CN2C(=O)NC(C)(c3ccc(Cl)cc3)C2=O)c(Br)c1 (configuration not stated) | -4.27%
5 | O=C(Nc1ccon1)c1cccc(Cl)c1 | 5.52%
6 | CC(=O)Nc1ccc(S(=O)(=O)N2CCC(C(=O)N[C@@H](Cc3ccccc3)C(=O)O)CC2)cc1 | -6.49%
7 | Cc1cccc(-n2c(O)c(/C=N/N3CCOCC3)c(=O)[nH]c2=S)c1 | -12.5%
8 | COc1ccc(OCc2cn3c(C)cc(C)nc3n2)cc1 | 48.1% (active)
9 | Cc1cc(F)ccc1NC(=S)NCCc1ccccc1 | 6.98%
10 | COc1ccc(CCN(C(=O)COc2ccccc2)c2nc(-c3ccccc3)cs2)cc1OC | -8.73%
11 | CCOC(=O)Nc1ccc(S(=O)(=O)N(C)C(C)C)cc1 | -22.3%
12 | CCOC(CNC(=O)C(=O)NCC(c1ccco1)N1CCN(c2ccc(OC)cc2)CC1)OCC (configuration not stated) | 14.3%
13 | Cc1cccc(S(=O)(=O)CC(=O)Nc2nc(-c3ccccc3)cs2)c1 | -3.62%
14 | NNC(=O)c1cccc(COCC(F)(F)C(F)F)c1 | -2.2%
15 | CC1CCN(S(=O)(=O)c2ccc(NC(=O)C3CC(=O)N(c4ccccc4)C3)cc2)CC1 (configuration not stated) | -4.69%
16 | O=C(/C=C/c1ccc2c(c1)OCO2)NCc1cn2cc(Cl)ccc2n1 | 21.3%
17 | CN(Cc1cc2cc(F)ccc2[nH]1)Cc1nc(-c2cnccn2)no1 | -4.61%
18 | COC(=O)c1ccc(NCC(=O)c2ccccc2)cc1 | 85.2% (active)
19 | O=C(CN1C(=O)S/C(=C\c2ccccc2F)C1=O)NCCCn1ccnc1 | 1.8%
20 | CCCOC(=O)c1[nH]c2c(c1C)C(=O)CC(c1cccs1)C2 (configuration not stated) | -12.4%
21 | COc1cc(OC)c(C(=O)NCc2ccc3c(c2)OCO3)cc1OC | -10.8%
22 | N#CC1=C(N)Oc2c(sc3ccccc23)C1c1ccco1 (configuration not stated) | 139% (active)
23 | Cn1nccc1/C=N\NC(=O)c1ccc(Cl)cc1 | 30.8% (active)
24 | CC(C)c1ccc(NC(=O)NC2CCCCC2)cc1 | 107% (active)
25 | O=C(CCc1nnc2ccc(NCc3ccco3)nn12)Nc1cc(F)ccc1F | -6.06%

Row | Structure (SMILES) | inhibition
26 | CCCCCc1ccc(-c2ccc(OCC)cc2)nc1 | 43.4% (active)
27 | OC(COc1ccc2ccccc2c1)CN1CCOCC1 (configuration not stated) | 26.8% (active)
28 | CCOCCCNC(=O)C1(O)c2cc(Br)ccc2NC(=O)N1c1ccc(C)c(C)c1 (configuration not stated) | -7.51%
29 | COc1cccc(N(CC(=O)NC2CCCC2)C(=O)CCCC(=O)Nc2ccccn2)c1 | -5.09%
30 | Cc1ccc(C2=Nc3c(ccc4ccccc34)C(c3ccncc3)=NN2)cc1 | 5.77%
31 | COc1cccc(CNS(=O)(=O)c2ccc3c(c2)CC(C)N3C(C)=O)c1 (configuration not stated) | -5.4%
32 | NC(=O)COC(=O)c1ccc2c(c1)C(=O)N(Cc1ccco1)C2=O | -6.38%
33 | CC1CCN(C(=O)/C(=C\c2ccccc2F)NC(=O)c2ccccc2)CC1 | -2.65%
34 | CCCNC(=O)CSc1nc(Cc2ccccc2)nc2ccccc12 | -9.69%
35 | CCOC(=O)N1CCN(C(=O)C(=O)Nc2sc3c(c2C#N)CC(C)(C)OC3)CC1 | -6.06%
36 | COc1ccc(C2CC(c3cccs3)=Nc3ccccc3S2)cc1OC (configuration not stated) | 41.1% (active)
37 | CCOc1ccc(S(=O)(=O)N2CCC(C(=O)NCc3ccccn3)CC2)cc1Cl | 3.21%
38 | O=C(CN1CCN(S(=O)(=O)c2ccc(Cl)s2)CC1)NCc1ccc(Cl)cc1 | 34.8% (active)
39 | C=CCn1c(SCC(=O)NCC2CCCO2)nc2sc(C)c(C)c2c1=O (configuration not stated) | -9.53%
40 | O=C(Nc1ccc(N2CCOCC2)cc1)c1ccc2c(c1)OCO2 | 76.4% (active)
41 | O=c1c2cc([N+](=O)[O-])ccc2nc2n1CCC2 | -7.31%
42 | Cc1[nH]c2ccccc2c1C(=O)CN1CC(C)CC(C)C1 (configuration not stated) | -6.33%
43 | O=S(=O)(c1ccc(Cl)cc1)c1nc(-c2ccccc2F)oc1NCCN1CCOCC1 | -6.01%
44 | COc1cc(/C=N\Nc2ccc([N+](=O)[O-])cn2)ccc1OCC(=O)O | 31.3%
45 | CCN(CC)c1ccc(NC(=O)CCc2nnc3ccc(N4CCCCC4)nn23)c(C)c1 | -1.98%
46 | CN(Cc1ccccc1)C(=O)C(=O)c1cn(CC(=O)N2CCCC2)c2ccccc12 | 5.26%
47 | Cc1ccc2nc(N(CCN(C)C)C(=O)C3=COCCO3)sc2c1 | 6.59%
48 | O=C(C1CCCO1)N1CCN(C(=S)Nc2cccc(Cl)c2)CC1 (configuration not stated) | -2.49%
49 | COc1ccccc1/C=N\Nc1cc(C)nc(-n2nc(C)cc2C)n1 | -8.59%
50 | N/C(=N\OC(=O)Cc1ccccc1[N+](=O)[O-])c1ccc(Br)cc1 | 49%

Row | Structure (SMILES) | inhibition
51 | COc1ccccc1N1CCN(C(=O)CSc2ncnc3c2cnn3-c2ccc(C)c(C)c2)CC1 | 66.7% (active)
52 | CCc1ccc(Nc2nnc(SCC(=O)c3ccc4c(c3)NC(=O)CO4)s2)cc1 | 32.3%
53 | CCOC(=O)c1c(N)nn(C(=O)c2ccccc2)c1-c1ccccc1 | -3.34%
54 | Nc1nc(NC(=O)/C=C/c2ccccc2)nn1-c1ccccc1 | 27%
55 | CNC(=S)N/N=C/c1cn(Cc2ccc(C)cc2)c2ccccc12 | 21.9%
56 | CCN(CC)C(=O)C(=O)c1cn(CC(=O)NCc2ccc3c(c2)OCO3)c2ccccc12 | -11.5%
57 | COc1cc(/C=N/NC(=O)c2ccccc2)ccc1OS(=O)(=O)c1ccccc1 | 31% (active)
58 | O=C(Nc1ccncc1)c1c(F)cccc1F | -10.9%
59 | COc1ccc(C2NC(=O)c3ccccc3N2)cc1 (configuration not stated) | 62.6% (active)
60 | Cc1ccc(NC(=O)CN(C)Cc2ccc(F)cc2)c([N+](=O)[O-])c1 | 19.4%
61 | Cc1cc(Cl)ccc1C(=O)C1CCCN(C(=O)c2nonc2C)C1 (configuration not stated) | -11%
62 | Cc1ccc(N2C(=O)C3CC3C2=O)cc1 (configuration not stated) | 25.6%
63 | O=C(CSc1nc2nccnc2c(=O)n1Cc1cccs1)Nc1ccccc1F | 18.1%
64 | COc1ccc(N2CCN(C3CC(=O)N(c4ccc5c(c4)OCCO5)C3=O)CC2)cc1 (configuration not stated) | -9.64%
65 | O=c1ccc2cc(S(=O)(=O)Nc3ccccc3F)ccc2o1 | -8.1%
66 | COc1ccc(C(CNCC(=O)Nc2ccccc2F)N(C)C)cc1 (configuration not stated) | 7.34%
67 | COc1ccc2c(c1)C(c1cccs1)=NNC(c1cccnc1)=N2 | 39.6%
68 | CCOC(=O)N1CCC(N2Cc3cccc(C(=O)Nc4c(C)cccc4CC)c3C2=O)CC1 | 3.74%
69 | Cc1cc(Cl)c2oc(C(=O)N(C)C(C)c3ccccn3)c(C)c2c1 (configuration not stated) | 50.1% (active)
70 | CN(C)C(=O)c1ccc(NC(=O)c2ccccc2-c2ccccc2)cc1 | -11.5%
71 | CC(NS(=O)(=O)c1ccc(Br)cc1)C(=O)NCC1CCCO1 (configuration not stated) | 25%
72 | O=C1CCN(C(=S)NCCc2ccccc2)CC1 | 35.2%
73 | COC(=O)c1sccc1N/N=C(\C)c1ccc(F)c(Cl)c1 | -5.96%
74 | Cc1nc2cc(NC(=O)NC3CC3)ccc2n1C | 27.2%
75 | CSC(=S)N/N=C/c1c[nH]c2ccccc12 | 18.5%

Row | Structure (SMILES) | inhibition
76 | C=CCNC(=O)c1csc(-c2ccccc2)n1 | 11.1%
77 | COc1ccc(-c2nc3n(c2Br)CCC3)cc1 | 87.2% (active)
78 | CC(=O)c1ccc(N2CCN(S(=O)(=O)c3ccc4c(c3)CC(=O)N4C)CC2)cc1 | 54.4% (active)
79 | CCOC(=O)Cc1csc(NC(=O)C(C)(C)C)n1 | 86.2% (active)
80 | C/C(=N\NC(=O)c1cccc(N2CCCC2=O)c1)c1ccc(N)cc1 | 38.9%
81 | O=C(N/N=C/c1ccc([N+](=O)[O-])cc1)c1c[nH]c2ccccc12 | 35.6%
82 | CC1CCN(C(=O)CCc2nnc3ccc(NCc4ccco4)nn23)CC1 | 12.6%
83 | O=C(NCc1ccc(Cl)cc1)C1CCN(S(=O)(=O)c2cccs2)CC1 | 4.43%
84 | CC(C)(C)c1ccc(/C=C/C(=O)Nc2ncccn2)cc1 | -4.53% (active)
85 | O=C(O)C1CC=CC2CCN(C3CCCCC3)C(=O)C21 (configuration not stated) | -9.66%
86 | O=Cc1c(NCCc2cccc(F)c2)c2ccccc2[nH]c1=O | -25%
87 | O=C(O)CN1c2cccc3cccc(c23)S1(=O)=O | -1.09%
88 | Cc1cc2c(cc1S(=O)(=O)NCc1ccc(Cl)cc1)OCC(=O)N2 | -2.9%
89 | C(=N\Nc1ccc2ccccc2n1)/c1ccc2c(c1)OCO2 | 4.21%
90 | CS(=O)(=O)N1CCc2cc(C(=O)Nc3ccccc3Br)ccc21 | 50.7% (active)
91 | Brc1ccc(-c2csc(N/N=C/c3cccnc3)n2)cc1 | 37%
92 | CCN(CC)S(=O)(=O)c1ccc(N2CCCC2)c(NS(=O)(=O)c2cccs2)c1 | 21%
93 | CC(=O)Nc1ccc(S(=O)(=O)N2CCC(NC(=O)c3ccccc3)CC2)cc1 | 37.8%
94 | CCN1CCC(=NNC(=O)c2ccc(C)c([N+](=O)[O-])c2)CC1 | 14.2%
95 | Cc1cc(C(=O)NNC(=S)Nc2ccccc2C)cs1 | 66.8% (active)
96 | O=C(N/N=C/c1c(O)n(C2CC2)c(=S)[nH]c1=O)c1ccccc1Cl | 30.7%
97 | CCOc1ccc2c(c1)c(=O)c(S(=O)(=O)c1ccc(C)cc1)cn2CC | -4.36%
